Whole data set: some 33,000 sequences, median “E-score (-0.5 to 0.5)” near -0.012, cut for the highest 2% near 0.29. The list comes from a sample in which the highest values are over-represented; it also holds similar and randomly drawn sequences.
Target: T1, Ybr033w (UniProt P38073)
T1 sequence: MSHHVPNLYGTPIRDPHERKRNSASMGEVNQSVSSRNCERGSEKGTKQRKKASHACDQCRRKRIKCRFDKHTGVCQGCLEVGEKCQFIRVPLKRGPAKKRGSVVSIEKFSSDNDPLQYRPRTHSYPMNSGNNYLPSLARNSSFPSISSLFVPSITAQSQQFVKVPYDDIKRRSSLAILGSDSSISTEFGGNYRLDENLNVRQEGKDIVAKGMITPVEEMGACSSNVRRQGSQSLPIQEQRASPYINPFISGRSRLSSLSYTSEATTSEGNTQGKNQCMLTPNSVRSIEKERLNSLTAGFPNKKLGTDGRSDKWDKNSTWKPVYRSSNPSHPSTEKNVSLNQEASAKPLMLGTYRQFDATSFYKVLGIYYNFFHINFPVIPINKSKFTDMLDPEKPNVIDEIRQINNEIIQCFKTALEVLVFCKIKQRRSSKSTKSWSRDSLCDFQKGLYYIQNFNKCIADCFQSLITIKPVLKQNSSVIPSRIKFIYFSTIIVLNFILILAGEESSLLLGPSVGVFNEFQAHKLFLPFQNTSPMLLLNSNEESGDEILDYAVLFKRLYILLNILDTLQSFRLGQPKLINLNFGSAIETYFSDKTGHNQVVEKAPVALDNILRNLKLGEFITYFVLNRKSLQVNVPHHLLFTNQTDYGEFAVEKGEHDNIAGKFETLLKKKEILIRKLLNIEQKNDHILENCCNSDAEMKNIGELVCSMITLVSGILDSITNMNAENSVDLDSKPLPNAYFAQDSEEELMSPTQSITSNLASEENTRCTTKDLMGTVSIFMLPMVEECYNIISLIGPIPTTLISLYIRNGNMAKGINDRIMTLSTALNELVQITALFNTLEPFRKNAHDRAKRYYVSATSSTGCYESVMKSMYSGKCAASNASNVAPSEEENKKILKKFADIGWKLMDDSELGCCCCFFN
Test: PBM E-score (8-mer binding enrichment) (E-score (-0.5 to 0.5)); higher = stronger / more preferred TF binding
Conditions: protein concentration: 200 nM; construct: GST-full length
Summary of the method: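 The E-score, a modified Wilcoxon-Mann-Whitney statistic, was computed by the Universal PBM Analysis Suite for every ungapped eight-base word pooled with its reverse complement. Scans behind it were normalised with masliner after bound GST-tagged yeast transcription factors were detected with fluorescent anti-GST. The proteins, at about 100-200 nM, had been applied to universal all-10-mer Agilent arrays made double-stranded by primer extension.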

Sequence	PBM E-score
GCTGCTCA	-0.11
AAATTCAG	0.204
ACCCTTCC	-0.0151
AGGAAAAT	0.379
CGCGAGCA	-0.12
CGGTGATA	0.178
AACAATCT	0.168
ATCCTGGC	-0.0209
CGCTCTGC	-0.0367
AACAAAAT	0.291
ACCAAAAC	0.0839
CAGTTATA	0.074
AGATTAAG	0.214
CTGATTTA	0.156
TCGATTAA	0.288
CGAGACCA	-0.0425
AATTAACT	0.219
GATAAATC	0.304
ATGTTCCC	0.199
CAGAGCGA	0.105
CAAAAATA	0.316
AATTTAAC	0.245
AGAAATTA	0.352
AAATAAGG	0.00755
AGTAAGAC	-0.00585

Sequence	PBM E-score
AAAAATAC	0.304
TATCTCAA	0.32
ATAAATCC	0.324
TCGGAAAA	0.424
AATACTCC	0.0328
GTAATAGA	0.17
AGTTGTAT	0.0541
ATCATTTC	0.258
TCTGCGCA	0.0104
AATCCACT	0.193
GAGTCGAA	0.173
AATATACA	0.316
ATGAAGAG	0.0478
AATATCGT	0.33
ACATCGGG	-0.0939
ATAATTAC	0.353
GCGAGGAA	0.125
TATGTCAA	0.318
ACGGAACA	0.298
AAATAAGA	0.16
CTTTGGTC	0.0811
TAATCTAA	0.236
CCCAAGAG	-0.146
AATTTTGT	0.215
GGCTCCAC	-0.267

Sequence	PBM E-score
ATAATCCA	0.327
AATATTGG	0.047
ACTTGGAC	0.127
AGATTAAT	0.284
ACTAATTA	0.281
ACTCCTCC	-0.182
AAAGTCTA	-0.00319
CATTTTAA	0.16
CGAAGCGA	-0.0591
CTTTAATA	0.227
TGAAAAAA	0.246
TCCCCTCA	-0.098
ACAAAGAC	0.0319
AAACAATC	0.234
CAAAGTTA	0.279
GATCAAGA	0.0926
AAACACCC	0.0312
ACTATTAC	0.134
ATAGGTAG	0.0525
ATTAACTA	0.181
TCAAGAGA	0.0989
AATGCGAT	-0.0207
TCTATTAA	0.292
CATGTTCC	0.0191
ATTACAGG	0.326

Sequence	PBM E-score
GCACTTCA	0.0397
AGTTACCG	0.0592
TCCCTACA	-0.0308
AAATTTAA	0.29
AAATAAAA	0.233
ATTCCCCA	-0.0626
CGCTCTAA	-0.0524
AAATAAGT	0.295
GATTAATC	0.435
AGATGAAC	0.131
CCTCCAAG	-0.176
ACGGTATG	-0.0502
CAGGAACG	-0.0646
ATCAATAG	0.178
GGTTCTGA	-0.0472
AAAGCTAG	0.103
AAGCGCAT	-0.0621
ATTATATG	0.289
CATTTTAG	0.234
AATTAATT	0.214
CATTACGA	0.0351
GGGATAGA	-0.196
AATAACAC	0.222
ATTAAGCA	-0.0125
CCAGGAAC	-0.103

Sequence	PBM E-score
AGGTTGAG	-0.167
GGTATTTA	0.125
CTAGAGCC	-0.0992
ACTGTGCA	0.031
CAAGATTA	0.185
ATTAACCC	0.237
AATTAAAC	0.377
GATAAAAC	0.323
AAGTAATA	0.0769
ATTTAGTA	0.376
GTATTAAC	0.0593
ATTGGCTA	0.117
AATGTGAT	0.15
CACACTAG	0.0753
CGTGAACA	0.00947
AATTAGTC	0.212
AATCCAAG	0.228
AACAATTA	0.366
AGTAATTA	0.232
CTTAACTC	0.0941
GACAGATA	0.0702
AATCAGCT	0.185
AGTTGGAC	-0.0273
CATTCTAA	0.165
ATAATCCG	0.383

Sequence	PBM E-score
GATAGGAC	-0.188
AAGTTAGA	0.235
ACGGTAGC	-0.123
GCTATTAA	0.201
AACTCAAT	0.0866
AAATATGG	0.12
AAGCCACA	-0.0702
CTAGCGAG	-0.177
AGCTTATG	0.0568
ACGGGTGG	-0.171
ATAGCGGC	-0.106
TATTAACA	0.291
AACGATGG	-0.0425
AAGTCTAT	-0.00931
AATAAATC	0.263
ATCTATTA	0.327
AGTATTTG	0.159
TTAATAAA	0.381
ATACCTAT	0.102
GACACATC	-0.11
GAAACTTA	0.332
GGATTAAA	0.341
ATAAATAG	0.254
ATAATCCC	0.189
ATGCGACA	0.0689

Sequence	PBM E-score
ATTACAAA	0.318
AAGTTATT	0.3
TAAATTGA	0.265
AACATAAC	0.281
TTCAAGAA	0.296
GCGGGAAA	0.128
AGCTGACA	-0.103
CTATTTTA	0.252
AGTAGTTG	0.176
TAAGCTTA	0.102
CGAATCGC	-0.0798
GTTCACAA	0.18
AACTAATA	0.298
CGTAGTCA	-0.186
AATAATGG	0.162
AATTTATA	0.257
AACAATTG	0.115
CCGTTGCG	-0.192
GGTTAATA	0.209
CACAATTC	0.16
AGGAACAC	0.193
GGGATATA	0.158
GTAATGGA	0.163
GAATATCA	0.259
ATTCCGGG	0.188
